Consider 40 molecules from PubChem BioAssay (Tox21).

Results filed as inconclusive are left out. Values without a mark were called inactive. Calls follow the shape of the dose curve; as a rule, active = well fitted cell-killing curve with a large enough effect in the repeat runs; inconclusive = weak or mixed curves; inactive = flat fitted curve, though single readings scatter.
% is scaled to controls: 0 for no effect and ±100 for the full control effect.

A short description of the test: qHTS assay to identify small molecule antagonists of the TGF-beta/Smad signaling pathway - cell viability counter screen (AID 1346824). Also: nearly all actives have a fitted effect of over 50% in size. Conditions: SBE-bla HEK293T viability, CellTiter-Glo luminescence; series mostly up to 76.8 µM; viability change, negative = cytotoxic: at the top concentration. The text has this: U.S. Tox21 Program National Center for Advancing Translational Sciences [NCATS] NIH Chemical Genomics Center [NCGC] U.S. Environmental Protection Agency [EPA] National Institutes of Environmental Health Sciences [NIEHS] National Toxicology Program [NTP] U.S. Food and Drug Administration [FDA] Tox21 Assay Overview: Transforming growth factor beta (TGF-beta) superfamily consists of a large number of structurally related dimeric proteins that act as hormones or local mediators in regulating a wide range of biological functions. This superfamily includes TGF-betas themselves, the bone morphogenetic proteins (BMPs) and the activins. These ligands induce oligomerization of serine/threonine receptor kinases and phosphorylate the cytoplasmic signaling molecules of Smad protein family. CellSensor SBE-bla HEK 293T cell line (Life Technologies, Carlsbad, CA), responsive to TGF-beta was used to screen Tox21 10K compound library for identification of agonists/antagonists of the Smad signaling pathway. This cell line contains a beta-lactamase reporter gene under control of the Smad binding element (SBE) stably integrated into HEK 293T cells. Also cytotoxicity of the compounds was tested in parallel by measuring the cell viability using CellTiter-Glo assay system in the same wells.
Tox21 Assay Protocol Summary: SBE-bla HEK 293T cells were dispensed at 4,000/well in 5 uL of assay medium into black wall/clear-bottom 1536-well plates using a Multidrop Combi (ThermoFisher Scientific, Waltham, MA) dispenser. After the assay plates were incubated at 37 C and 5% CO2 for an overnight, 23 nL of compounds dissolved in DMSO, positive controls or DMSO only was transferred to the assay plate by a Pintool station (Kalypsys, San Diego, CA). Compound transfer was followed by the addition of 1 uL of 0.25 ng/mL TGF-beta1 or assay buffer using two separate tips of Flying Reagent Dispenser (FRD, Aurora Discovery, San Diego, CA). The assay plates were incubated at 37 C and 5% CO2 for 5 hr. One uL of LiveBLAzer B/G FRET substrate (Life Technologies) was added using a Flying Reagent Dispenser (FRD, Aurora Discovery, San Diego, CA) and the plates were incubated at room temperature for 2 hr. Fluorescence intensity (405 nm excitation, 460 nm and 530 nm emissions) was measured using an Envision plate reader (PerkinElmer, Shelton, CT). For cytotoxicity read, 4 uL of CellTiter-Glo reagent (Promega Corporation, Madison, WI) was added to each well of the assay plates using FRD. After 30 min incubation at room temperature, the luminescence intensity was measured using ViewLux plate reader (PerkinElmer).
In general terms: Quantitative high-throughput screening tests each substance at several concentrations.
`CC(=O)OCCc1ccccc1`: the “viability change, negative = cytotoxic” value was -1.92%.

For the molecule `Cc1nc2ccccc2n1Cc1ccc(Cl)cc1`, the “viability change, negative = cytotoxic” value was -17.7% [at 35.3 µM].

On to `COC(Cc1ccccc1)OC`, for which the “viability change, negative = cytotoxic” value is 1.25%.

In the case of `Oc1ccc(Sc2ccc(O)cc2)cc1`, the “viability change, negative = cytotoxic” value is -10.1%.

In the case of `CC(=O)NCCCS(=O)(=O)O`, the “viability change, negative = cytotoxic” value was -7.92% [at 35.3 µM].

In the case of `c1ccc(OCc2ccc(CCCN3CCOCC3)cc2)cc1`, the “viability change, negative = cytotoxic” value was -2.89% [at 35.3 µM].

Take `N#Cc1c(F)cccc1F`: the “viability change, negative = cytotoxic” value is 7.4%.

Consider `CC[C@H](C)[C@H](N)C(=O)O`, for which the “viability change, negative = cytotoxic” value was -11.2% [at 35.3 µM].

Consider `Cc1ccc2c(ccc3ccccc32)c1`, for which the “viability change, negative = cytotoxic” value was -10.4%.

With `O=C(O)C(c1ccc(Cl)cc1)c1ccc(Cl)cc1`, the “viability change, negative = cytotoxic” value was -5.02%.

Regarding `O=S1(=O)c2cccc3cccc(c23)N1CCCN1CCN(c2ccc(F)cc2)CC1`, the “viability change, negative = cytotoxic” value was 0.282% [at 35.3 µM].

Regarding `O=C(CC(=O)c1ccccc1)c1ccccc1`, the “viability change, negative = cytotoxic” value is 0.535%.

On to `CC(C)(C)c1cc(O)c(C(C)(C)C)cc1O`, for which the “viability change, negative = cytotoxic” value is -2.72%.

`CC(C)CC=O`: the “viability change, negative = cytotoxic” value was -3.6%.

As to `O=C(NS(=O)(=O)/C=C/c1cccs1)c1ccc(F)cc1Br`, the “viability change, negative = cytotoxic” value was -2.93%.

As to `CCCCCCCCCC(=O)OCC`, the “viability change, negative = cytotoxic” value was -10.2%.

For the molecule `CN1CCC(=C2c3ccccc3CCc3sccc32)CC1`, the “viability change, negative = cytotoxic” value was -20.4% [at 35.3 µM].

Turning to `CC(C(=O)O)c1ccc(C(=O)c2ccccc2)s1` (stereo not given), the “viability change, negative = cytotoxic” value is -0.363% [at 35.3 µM].

On to `CCN(CC)C(C)CN1c2ccccc2Sc2ccccc21` (stereo not given), for which the “viability change, negative = cytotoxic” value was 19.5% [at 35.3 µM].

As for `OCC1CC2CC1C1CCC(CO)C21` (stereo not given), the “viability change, negative = cytotoxic” value is -20%.

Consider `O=C(c1ccccc1)c1ccc2n1CCC2C(=O)O` (stereo not given), for which the “viability change, negative = cytotoxic” value was 6.6% [at 35.3 µM].

With `CCOC(=O)C1=NN(c2ccccc2)C(=O)C1`, the “viability change, negative = cytotoxic” value was -18.5%.

Consider `CCCOc1ccc2nc(NC(=O)OC)[nH]c2c1`, for which the “viability change, negative = cytotoxic” value was -0.567% [at 35.3 µM].

With `CN1CCN(C2=Nc3cc(Cl)ccc3Nc3ccccc32)CC1`, the “viability change, negative = cytotoxic” value was -5.69% [at 35.3 µM].

Consider `c1ccc(-c2nc[nH]c2-c2ccccc2)cc1`, for which the “viability change, negative = cytotoxic” value was -0.919% [at 35.3 µM].

As to `CN(C)C/C=C(/c1ccc(Br)cc1)c1cccnc1`, the “viability change, negative = cytotoxic” value was 6.68% [at 35.3 µM].

As to `CC1=CCC(C(C)C)C=C1` (stereo not given), the “viability change, negative = cytotoxic” value is -0.83%.

Consider `CC(C)=CCCC(C)CC=O` (stereo not given), for which the “viability change, negative = cytotoxic” value is 3.79%.

As to `CCCc1ccccc1`, the “viability change, negative = cytotoxic” value was 6.01%.

Consider `C1CCC2OC2C1` (stereo not given), for which the “viability change, negative = cytotoxic” value is -2.3%.

On to `CC(C)NCC(O)COc1ccc(CC(N)=O)cc1` (stereo not given), for which the “viability change, negative = cytotoxic” value was 4.55%.

For the molecule `COC(=O)C(C)=O`, the “viability change, negative = cytotoxic” value was 4.4%.

Regarding `CCOC(=O)C1=C(C)NC(C)=C(C(=O)OC)C1c1cccc([N+](=O)[O-])c1` (stereo not given), the “viability change, negative = cytotoxic” value was -2.47% [at 35.3 µM].

Consider `Cn1sccc1=O`, for which the “viability change, negative = cytotoxic” value was -16.8%.

Take `C=CC(=O)OCC(C)OCC(C)OCC(C)OC(=O)C=C` (stereo not given): the “viability change, negative = cytotoxic” value is 29.7%.

On to `CCCCCOC(=O)COc1cc(N2C(=O)C3=C(CCCC3)C2=O)c(F)cc1Cl`, for which the “viability change, negative = cytotoxic” value was -1.93%.

Regarding `CCN(CC)CCOC(=O)C1(c2ccccc2)CCCC1`, the “viability change, negative = cytotoxic” value was 7.17% [at 35.3 µM].

For `CC(C)c1ccccc1C(C)C`, the “viability change, negative = cytotoxic” value was 4.5%.

With `CCCCCCCCC(CO)CCCCCC` (stereo not given), the “viability change, negative = cytotoxic” value is -6.17%.

For `Cc1ccc(C)o1`, the “viability change, negative = cytotoxic” value was -15.7%.
